Inconclusive results are not listed. Activity calls are given as the source filed them. Unless noted, calls come from the whole dose curve; as a rule, active = well fitted curve in the direction sought with a large enough effect in the repeat runs; inconclusive = weak or mixed curves; inactive = no such curve, though single readings can be large; an effect the other way counts as inactive or inconclusive.
Tests used:
[1] = qHTS assay to identify aromatase inhibitors - cell viability counter screen (AID 743084);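 note: cells stimulated with testosterone during compound exposure; nearly all actives have a fitted effect of over 55% in size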
[2] = target: Aryl hydrocarbon receptor (Homo sapiens) (UniProt P35869); test: qHTS assay to identify small molecule that activate the aryl hydrocarbon receptor (AhR) signaling pathway (AID 743085);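 note: HG2L7.5c1 human HepG2 liver cells with stably integrated DRE-driven firefly reporter; series mostly up to about 70 µM; nearly all actives have a fitted effect of over 15% in size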
Chain of Aryl hydrocarbon receptor (Homo sapiens) (P35869 whole entry, looked up): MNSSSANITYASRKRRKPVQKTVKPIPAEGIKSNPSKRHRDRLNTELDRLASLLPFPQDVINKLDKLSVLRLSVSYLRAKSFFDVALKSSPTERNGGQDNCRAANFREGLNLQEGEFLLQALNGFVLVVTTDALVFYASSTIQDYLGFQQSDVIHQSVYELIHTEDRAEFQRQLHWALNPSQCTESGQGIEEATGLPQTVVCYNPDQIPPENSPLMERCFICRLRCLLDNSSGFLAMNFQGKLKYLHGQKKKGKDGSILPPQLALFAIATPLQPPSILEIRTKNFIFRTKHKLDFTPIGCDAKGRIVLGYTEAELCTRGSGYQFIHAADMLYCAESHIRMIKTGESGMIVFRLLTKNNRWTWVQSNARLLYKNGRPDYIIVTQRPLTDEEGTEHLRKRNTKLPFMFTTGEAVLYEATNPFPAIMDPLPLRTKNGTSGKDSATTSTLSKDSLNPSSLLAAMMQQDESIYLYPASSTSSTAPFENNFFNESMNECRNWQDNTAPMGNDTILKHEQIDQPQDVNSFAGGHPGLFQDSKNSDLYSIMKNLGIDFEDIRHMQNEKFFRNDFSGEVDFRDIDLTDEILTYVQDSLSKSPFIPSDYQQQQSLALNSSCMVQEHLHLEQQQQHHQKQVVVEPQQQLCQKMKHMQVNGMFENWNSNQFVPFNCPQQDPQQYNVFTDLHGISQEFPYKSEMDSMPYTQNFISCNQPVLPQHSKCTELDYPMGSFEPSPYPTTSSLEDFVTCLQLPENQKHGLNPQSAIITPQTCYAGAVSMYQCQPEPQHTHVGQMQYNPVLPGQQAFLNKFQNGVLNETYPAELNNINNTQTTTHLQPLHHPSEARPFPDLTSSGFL
Procedure, shortened: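 Reporter assay in engineered HepG2 line HG2L7.5c1, whose plasmid carries twenty dioxin responsive elements upstream of firefly luciferase. Treatment lasted 24 h at 37C; ONE-Glo luminescence gauged induction.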

[3] = qHTS assay to identify small molecule that activate the aryl hydrocarbon receptor (AhR) signaling pathway - cell viability counter screen (AID 743086);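 note: HepG2 liver cells carrying the AhR DRE luciferase reporter; series mostly up to about 70 µM; nearly all actives have a fitted effect of over 45% in size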
Procedure, shortened: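 HepG2-AhR-luc (HG2L7.5c1) cells, 4000/well, treated 24 h at 37 C with compound; viability measured as CellTiter-Fluor fluorescence after 30 min in the same wells as the luciferase read.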

[4] = target: Peroxisome proliferator-activated receptor gamma (Homo sapiens) (UniProt P37231); test: qHTS assay to identify small molecule agonists of the peroxisome proliferator-activated receptor gamma (PPARg) signaling pathway (AID 743094; active = well fitted activation curve with a large enough effect in the signal ratio in the repeat runs, not every such curve was filed as active; the % refers to the signal ratio)
Chain of Peroxisome proliferator-activated receptor gamma (Homo sapiens) (P37231 whole entry, looked up): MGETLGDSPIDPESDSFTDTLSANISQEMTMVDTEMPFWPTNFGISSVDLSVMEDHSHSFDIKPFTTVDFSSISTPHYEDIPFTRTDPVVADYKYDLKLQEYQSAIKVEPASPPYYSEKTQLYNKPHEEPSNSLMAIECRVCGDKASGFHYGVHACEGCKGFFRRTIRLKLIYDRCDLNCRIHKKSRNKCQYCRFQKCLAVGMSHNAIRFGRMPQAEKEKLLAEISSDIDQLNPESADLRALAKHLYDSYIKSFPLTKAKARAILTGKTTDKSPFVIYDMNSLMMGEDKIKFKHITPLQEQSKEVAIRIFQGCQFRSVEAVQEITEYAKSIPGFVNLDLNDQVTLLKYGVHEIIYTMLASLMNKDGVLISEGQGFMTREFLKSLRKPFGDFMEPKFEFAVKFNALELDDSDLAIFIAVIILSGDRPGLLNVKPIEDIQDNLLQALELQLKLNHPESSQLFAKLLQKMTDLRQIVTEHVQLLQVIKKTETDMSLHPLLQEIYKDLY
Procedure, shortened: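 Beta-lactamase FRET fluorescence was the read-out after a 1 h room-temperature substrate step, following 17 h compound treatment at 37C of HEK293H cells expressing a UAS-driven bla reporter responsive to PPARg.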

[5] = qHTS assay to identify small molecule antagonists of the peroxisome proliferator-activated receptor gamma (PPARg) signaling pathway - cell viability counter screen (AID 743194); note: nearly all actives have a fitted effect of over 55% in size
Procedure, shortened: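 Cytotoxicity counter screen in PPARg-bla HEK293H cells, same wells as reporter assay. Compounds plus 50 nM rosiglitazone (final) for 17 h at 37 C, then viability read by CellTiter-Glo luminescence.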

[6] = qHTS assay for small molecule agonists of the antioxidant response element (ARE) signaling pathway (AID 743202; active = well fitted activation curve with a large enough effect in the signal ratio in the repeat runs, not every such curve was filed as active; the % refers to the signal ratio)
Procedure, shortened: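 Agonist mode reporter screen: HepG2 cells with ARE-controlled beta-lactamase are incubated with test compounds for 16 h at 37 C, and beta-lactamase activity is measured as fluorescence of cleaved B/G FRET substrate.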

[7] = qHTS assay for small molecule agonists of the antioxidant response element (ARE) signaling pathway - cell viability counter screen (AID 743203; calls by dose curve; note: nearly all actives have a fitted effect of over 55% in size)
Procedure, shortened: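 HepG2 cells carrying ARE-driven beta-lactamase; 2,000 cells/well; 5 hrs plating; compound pinned from DMSO; 16 hrs 37C/5% CO2; CellTiter-Glo added; 30 min RT; luminescence.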

[8] = target: Peroxisome proliferator-activated receptor delta (Homo sapiens) (UniProt Q03181); test: qHTS assay to identify small molecule agonists of the peroxisome proliferator-activated receptor delta (PPARd) signaling pathway (AID 743212; calls by dose curve)
Chain of Peroxisome proliferator-activated receptor delta (Homo sapiens) (Q03181 whole entry, looked up): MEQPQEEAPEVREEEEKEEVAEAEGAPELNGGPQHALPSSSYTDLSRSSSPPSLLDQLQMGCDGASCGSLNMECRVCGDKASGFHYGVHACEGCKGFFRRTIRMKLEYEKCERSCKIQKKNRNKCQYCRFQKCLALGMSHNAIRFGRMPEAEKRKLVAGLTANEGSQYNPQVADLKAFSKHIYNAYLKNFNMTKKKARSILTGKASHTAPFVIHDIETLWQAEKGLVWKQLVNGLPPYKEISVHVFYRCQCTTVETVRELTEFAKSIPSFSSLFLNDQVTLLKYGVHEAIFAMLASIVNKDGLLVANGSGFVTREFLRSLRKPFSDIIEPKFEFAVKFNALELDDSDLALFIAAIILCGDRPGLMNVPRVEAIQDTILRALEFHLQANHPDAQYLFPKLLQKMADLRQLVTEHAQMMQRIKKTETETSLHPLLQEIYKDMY
Procedure, shortened: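 Quantitative high-throughput agonist screen in a HEK293H beta-lactamase reporter line under UAS control. Compounds in DMSO, at 37 C. Fluorescence read after 2 h with FRET substrate at room temperature.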

[9] = qHTS assay to identify small molecule antagonists of the peroxisome proliferator-activated receptor delta (PPARd) signaling pathway - cell viability counter screen (AID 743213); note: nearly all actives have a fitted effect of over 50% in size
Procedure, shortened: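 In this counter screen, HEK293H cells carrying a UAS-beta-lactamase reporter are co-treated with test compounds and 300 nM L165041 (final) for 17 h at 37 C; cell viability is quantified by CellTiter-Glo luminescence.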

[10] = target: Peroxisome proliferator-activated receptor delta (Homo sapiens) (UniProt Q03181); test: qHTS assay to identify small molecule antagonists of the peroxisome proliferator-activated receptor delta (PPARd) signaling pathway (AID 743215; active = well fitted inhibition curve with a large enough effect in the signal ratio in the repeat runs, not every such curve was filed as active; the % refers to the signal ratio;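 note: cells stimulated with agonist L165041 at 300 nM final during compound exposure; series mostly up to about 62 µM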)
Procedure, shortened: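 Read-out is beta-lactamase FRET fluorescence, measured 2 h after substrate addition at room temperature. Beforehand, UAS-bla HEK293H cells carrying the PPARd reporter were exposed to compounds with L165041 at 300 nM final for 17 h at 37 C.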

[11] = qHTS assay to identify small molecule agonists of the farnesoid-X-receptor (FXR) signaling pathway - cell viability counter screen (AID 743218); note: nearly all actives have a fitted effect of over 45% in size
Procedure, shortened: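 HEK 293T FXR-bla cells; 5 h pre-incubation, 16 h compound exposure at 37 C; LiveBLAzer substrate 2 h RT, then CellTiter-Glo 30 min RT, luminescence.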

[12] = qHTS assay to identify small molecule antagonists of the farnesoid-X-receptor (FXR) signaling pathway - cell viability counter screen (AID 743221; active = well fitted cell-killing curve with a large enough effect in the repeat runs, not every such curve was filed as active; note: nearly all actives have a fitted effect of over 50% in size)
Procedure, shortened: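 CellTiter-Glo, 30 min RT, luminescence; same wells as the LiveBLAzer FRET read. Cells: FXR-UAS-bla HEK 293T. Treatment: compound with chenodeoxycholic acid 50 uM final, 16 h at 37 C.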

[13] = target: Vitamin D3 receptor (Homo sapiens) (UniProt P11473); test: qHTS assay to identify small molecule agonists of the vitamin D receptor (VDR) signaling pathway (AID 743222; calls by dose curve)
Chain of Vitamin D3 receptor (Homo sapiens) (P11473 whole entry, looked up): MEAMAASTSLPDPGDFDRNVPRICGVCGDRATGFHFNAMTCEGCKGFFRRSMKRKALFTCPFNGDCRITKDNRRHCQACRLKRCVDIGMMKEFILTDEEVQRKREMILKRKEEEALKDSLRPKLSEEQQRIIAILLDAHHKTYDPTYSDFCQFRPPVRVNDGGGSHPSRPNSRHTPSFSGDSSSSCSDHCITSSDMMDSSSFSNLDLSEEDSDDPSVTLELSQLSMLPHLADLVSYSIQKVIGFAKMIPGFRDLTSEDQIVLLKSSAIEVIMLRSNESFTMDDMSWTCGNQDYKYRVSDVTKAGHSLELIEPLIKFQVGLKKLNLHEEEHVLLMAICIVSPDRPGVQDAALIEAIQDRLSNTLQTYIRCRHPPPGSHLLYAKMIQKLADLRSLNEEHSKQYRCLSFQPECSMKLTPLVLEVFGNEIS
Procedure, shortened: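 VDR-bla cells, 2,000/well; 4 h preincubation 37C; cpd (DMSO) 16 h; LiveBLAzer B/G substrate 2 h RT; fluorescence intensity read.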

[14] = target: Vitamin D3 receptor (Homo sapiens) (UniProt P11473); test: qHTS assay to identify small molecule antagonists of the vitamin D receptor (VDR) signaling pathway (AID 743223; active = well fitted inhibition curve with a large enough effect in the signal ratio in the repeat runs, not every such curve was filed as active; the % refers to the signal ratio)
Procedure, shortened: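 After VDR-bla cells are plated and left 4 h at 37C, DMSO-dissolved compounds and 3 nM (final) calcitriol agonist are added. Incubation continues 16 h at 37C; FRET beta-lactamase substrate then develops 2 h at room temperature.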

[15] = qHTS assay for small molecule activators of the heat shock response signaling pathway - cell viability counter screen (AID 743209); note: nearly all actives have a fitted effect of over 50% in size
Procedure, shortened: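 Luminescence from CellTiter-Glo, added after the beta-lactamase FRET read, gave the viability signal. Cells were HSE-bla HeLa treated with DMSO-dissolved compounds for 5 h at 37 C following overnight plating.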

[16] = qHTS assay for small molecule activators of the heat shock response signaling pathway (AID 743210; active = well fitted activation curve with a large enough effect in the signal ratio in the repeat runs, with a control signal flat, not every such curve was filed as active; the % refers to the signal ratio;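 note: HeLa cells with beta-lactamase reporter driven by heat shock elements; series mostly up to about 63 µM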)
Procedure, shortened: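 Quantitative high-throughput format using an engineered HeLa line in which heat shock response elements drive beta-lactamase; after 5 h with compound, cells received a B/G FRET substrate and fluorescence was read.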

[17] = qHTS assay to identify small molecule agonists of the peroxisome proliferator-activated receptor delta (PPARd) signaling pathway - cell viability counter screen (AID 743211); note: nearly all actives have a fitted effect of over 55% in size
Procedure, shortened: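 Multiplexed format: after the 2 h room-temperature LiveBLAzer B/G FRET step, CellTiter-Glo was added to the same wells. Luminescence after 30 min gave cell viability; compound exposure was 17 h at 37C.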

[18] = target: Peroxisome proliferator-activated receptor gamma (Homo sapiens) (UniProt P37231); test: qHTS assay to identify small molecule antagonists of the peroxisome proliferator-activated receptor gamma (PPARg) signaling pathway (AID 743191; calls by dose curve; note: series mostly up to about 63 µM; nearly all actives have a fitted effect of over 30% in size)
Procedure, shortened: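 GeneBLAzer PPARg UAS-bla HEK293H cells, 5 h post-plating, exposed to compounds 17 h at 37C. LiveBLAzer B/G FRET substrate added for 1 h at room temperature; beta-lactamase reporter read by fluorescence intensity.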

[19] = target: Bile acid receptor (Homo sapiens) (UniProt Q96RI1); test: qHTS assay to identify small molecule antagonists of the farnesoid-X-receptor (FXR) signaling pathway (AID 743217; active = well fitted inhibition curve with a large enough effect in the signal ratio in the repeat runs, not every such curve was filed as active; the % refers to the signal ratio)
Chain of Bile acid receptor (Homo sapiens) (Q96RI1 whole entry, looked up): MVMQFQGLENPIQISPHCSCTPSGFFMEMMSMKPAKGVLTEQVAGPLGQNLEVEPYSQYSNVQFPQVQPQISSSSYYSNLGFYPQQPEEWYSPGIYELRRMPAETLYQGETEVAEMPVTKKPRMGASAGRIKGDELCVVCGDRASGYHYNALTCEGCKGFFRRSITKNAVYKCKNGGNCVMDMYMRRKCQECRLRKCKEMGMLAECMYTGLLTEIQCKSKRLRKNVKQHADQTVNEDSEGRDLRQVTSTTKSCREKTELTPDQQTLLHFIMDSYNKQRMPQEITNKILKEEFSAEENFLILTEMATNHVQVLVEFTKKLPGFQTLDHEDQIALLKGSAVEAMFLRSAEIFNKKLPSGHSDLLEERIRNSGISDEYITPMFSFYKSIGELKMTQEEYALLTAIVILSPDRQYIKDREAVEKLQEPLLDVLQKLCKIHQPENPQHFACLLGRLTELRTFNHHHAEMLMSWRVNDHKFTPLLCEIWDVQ
Procedure, shortened: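 HEK 293T FXR-UAS-bla, 5000 cells/well; compound + CDCA 50 uM final; 16 h, 37 °C; B/G FRET substrate 2 h RT; fluorescence.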

[20] = target: Bile acid receptor (Homo sapiens) (UniProt Q96RI1); test: qHTS assay to identify small molecule agonists of the farnesoid-X-receptor (FXR) signaling pathway (AID 743220; active = well fitted activation curve with a large enough effect in the signal ratio in the repeat runs, not every such curve was filed as active; the % refers to the signal ratio)
Procedure, shortened: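 Beta-lactamase reporter under UAS control in GeneBLAzer FXR HEK 293T cells (5000/well) measured with LiveBLAzer FRET substrate after 2 h at room temperature. Compound exposure lasted 16 h at 37C.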

Measured: Potency

CC(C(=O)O)c1ccc(CC2CCCC2=O)cc1 (stereo unspecified)
not listed: [15] | [16] | [17] | [18] | [19] | [20]
inactive: all other assays above

CN(C)CCCNCCCN(C)C
not listed: [5] | [6] | [8] | [9] | [10] | [18] | [19] | [20]
inactive: all other assays above

CC/C=C\CC/C=C/CO
inactive: [1] | [2] | [3] | [4] | [5] | [7] | [15] | [17] | [9] | [12]

CC1(C)C(O)C(C)(C)C1O (stereo unspecified)
not listed: [4] | [11] | [17] | [19] | [20]
inactive: all other assays above

Nc1ccccc1S(=O)(=O)O
not listed: [4] | [8] | [10] | [11] | [19] | [20]
inactive: all other assays above

NC(=O)c1ccc([N+](=O)[O-])cc1
not listed: [6] | [11] | [14] | [16] | [18] | [19] | [20]
inactive: all other assays above

O=C1NC(=O)[C@@]2(CCOc3ccc(F)cc32)N1
not listed: [9] | [10] | [16] | [18] | [19] | [20]
inactive: all other assays above

CCCCOCCOCCOCCCC
not listed: [6] | [8] | [10] | [13] | [14] | [18]
inactive: all other assays above

C=COCC1CCC(CO)CC1 (stereo unspecified)
not listed: [6] | [9] | [18]
inactive: all other assays above

O=C1CC2CC1C1CCCC21 (stereo unspecified)
not listed: [6] | [13] | [14] | [18] | [20]
inactive: all other assays above

Cc1ccc(C#N)cc1
not listed: [6] | [11] | [14] | [18] | [20]
inactive: all other assays above

CCCCC/C=C\CCC=O
not listed: [6] | [8] | [10] | [18] | [19] | [20]
inactive: all other assays above

CC(C)c1cc2c(cc1S(=O)(=O)O)[C@@]1(C)CCC[C@@](C)(C(=O)O)[C@@H]1CC2
not listed: [4] | [9] | [10] | [15] | [19] | [20]
inactive: all other assays above

CCN1CCC[C@H]1CNC(=O)c1cc(S(N)(=O)=O)ccc1OC
not listed: [8] | [9] | [10] | [15] | [18] | [19] | [20]
inactive: all other assays above

COCCc1ccc(OCC(O)CNC(C)C)cc1 (stereo unspecified)
not listed: [9] | [11] | [16] | [18] | [20]
inactive: all other assays above

Oc1ccc(C2CNCCc3c2cc(O)c(O)c3Cl)cc1 (stereo unspecified)
not listed: [6] | [8] | [10] | [11] | [15] | [18] | [19] | [20]
inactive: all other assays above

OC(CCN1CCCCC1)(c1ccccc1)C1CC2C=CC1C2 (stereo unspecified)
not listed: [6] | [9] | [18]
inactive: all other assays above

O=C(CCCN1CCN(c2ccccn2)CC1)c1ccc(F)cc1
not listed: [6] | [8] | [10] | [17] | [18] | [19] | [20]
inactive: all other assays above

Reference: PubChem BioAssay (Tox21)
